# Rows were chosen to be rich in hits. Some 31% of all compounds tested hit in one or more screens of this group.
# CYP2C19 inh = blocks human cytochrome P450 2C19; P33261; CYP2C19 Supersomes, luciferin-H EGE luminescence, 30 min; inhibition, % at 5 µM; 96,000 tested, 21% active; AID 778;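 active = CYP2C19 inhibition above a set limit at 5 µM in the primary screen, cut at about 50% in these data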
# Target sequence (P33261 whole entry, looked up): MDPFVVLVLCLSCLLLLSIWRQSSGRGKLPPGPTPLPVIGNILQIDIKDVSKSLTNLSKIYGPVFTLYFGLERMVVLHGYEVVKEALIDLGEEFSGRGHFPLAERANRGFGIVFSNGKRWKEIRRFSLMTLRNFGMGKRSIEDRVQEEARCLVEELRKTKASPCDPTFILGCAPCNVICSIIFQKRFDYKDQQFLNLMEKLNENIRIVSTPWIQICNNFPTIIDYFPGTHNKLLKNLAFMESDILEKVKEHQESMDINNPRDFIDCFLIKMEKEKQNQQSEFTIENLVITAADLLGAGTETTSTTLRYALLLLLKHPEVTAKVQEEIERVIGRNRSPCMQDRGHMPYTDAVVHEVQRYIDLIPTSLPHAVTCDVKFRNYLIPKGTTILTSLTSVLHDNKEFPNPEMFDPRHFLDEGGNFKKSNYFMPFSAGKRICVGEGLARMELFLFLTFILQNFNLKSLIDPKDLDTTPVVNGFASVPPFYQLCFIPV
# CYP2C9 activ = activators of human CYP2C9. P11712. recombinant CYP2C9, luciferin-H conversion, luminescence; active compounds read high; factor 1 = untreated enzyme, 0 = blocked. activation factor at 5 µM. 96,000 tested, 1.4% active. AID 1024;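 active = activation factor of 2 or more for CYP2C9 at a 5 µM dose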
# CYP2C19 act = cytochrome P450 2C19 (human) activation. AID 1025. 96,000 tested, under 10 active. activation factor at 5 µM. recombinant CYP2C19, luciferin-H EGE luminescence; active compounds read high; 0 = fully inhibited enzyme, 1 = untreated enzyme. P33261;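 active = activation factor of at least 2 at 5 µM in the primary screen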
# PLAP activator = human PLAP activation | P05187 | purified PLAP enzyme, luminescent substrate read-out; active compounds read high | activation fold at 20 µM | 96,000 tested, 1.2% active | AID 696; in the data active = activation fold above about 2
# CYP2C9 inhib = human CYP2C9 inhibition. P11712. CYP2C9 Supersomes, luciferin-H conversion, luminescence. inhibition, % at 5 µM. 96,000 tested, 20% active. AID 777;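 active = blocking of liver enzyme CYP2C9 beyond about 50% at 5 µM, limit read from the data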
# Hits are given with their value; . = inactive.
SMILES,CYP2C19 inh,CYP2C9 activ,CYP2C19 act,PLAP activator,CYP2C9 inhib
CC(C)COC(=O)CCn1[nH]c(=O)c2ccccc2c1=O,.,.,.,.,.
Cc1ccc(O)c(-c2cc3ccccc3[nH]2)c1,54,.,.,.,80
CC1CCN(S(=O)(=O)c2ccc3c(c2)oc(=O)n3CC(=O)N2c3ccccc3CC2C)CC1 (stereo unspecified),.,.,.,.,.
CCC(C)Sc1nc2c(c(=O)[nH]c(=O)n2C)n1Cc1ccccc1Cl (stereo unspecified),.,.,.,.,.
O=C(CCC(=O)Nc1ccccc1)NNC(=O)c1cccs1,.,.,.,.,.
CCOC(=O)c1ccc(Oc2nc(NC(C)(C)C)nc(N(C)C)n2)cc1,84.0,.,.,.,87.5
COc1ccc(NC(=O)CC2C(=O)N(c3ccc(OC)cc3)C(=O)N2CCN2CCN(C)CC2)cc1 (stereo unspecified),.,.,.,.,.
N#Cc1cc2ccccc2nc1SCC(=O)Nc1ccc(S(=O)(=O)N2CCCC2)cc1,.,.,.,.,89.6
O=C(NCC(=O)N(CC1CCCO1)C(C(=O)NC1CCCC1)c1cccnc1)c1ccco1 (stereo unspecified),.,.,.,.,.
CC1(C)CC(=O)C(CCC(=O)c2ccccc2)C(C)(C)N1 (stereo unspecified),.,.,.,.,.
COc1cc(C2C(C#N)=C(C)NC3=C2C(=O)c2ccccc23)cc(OC)c1OC (stereo unspecified),.,.,.,.,97.7
CCCOc1ccc(/C=N/NC(=O)C2CCCN2S(=O)(=O)c2ccc(Cl)cc2)cc1 (stereo unspecified),.,.,.,.,.
Cn1nnnc1SCCNCc1ccc(Cl)cc1,84.5,.,.,.,.
CC1=CCC2C(=O)N(c3nc4ccccc4n3C)C(=O)C2C1 (stereo unspecified),.,.,.,.,.
Oc1ccccc1-c1nc(N2CCN(Cc3ccccc3)CC2)c2ccccc2n1,65,.,.,.,74
C=CCn1c(SCC(=O)Nc2c(C)n(C)n(-c3ccccc3)c2=O)nc2sc(C)c(-c3ccccc3)c2c1=O,.,.,.,.,.
Cc1ccc(-n2ncc(N(C)C)c(Cl)c2=O)cc1,.,.,.,.,.
CCOc1ccccc1N1CCN(C(=O)C2c3ccccc3Oc3ccccc32)CC1,78.0,.,.,.,84.6
O=C(CN1CCN(Cc2ccccc2F)C1=O)NCCc1ccc(Cl)cc1,66.5,.,.,.,88.1
COc1ccc(OC)c2[nH]c(=O)c(CCNC(=O)C3CCCCC3)cc12,.,2.4,.,.,.
O=C(c1cccs1)N1CCN(S(=O)(=O)c2ccccc2)CC1,97,.,.,.,70
CCOC(=O)c1cnc(SCC(=O)Nc2ccc(N3CCOCC3)c(Cl)c2)nc1N,.,.,.,.,81
COC(=O)C1=C(C)N=C2SCCC(=O)N2C1c1cccs1 (stereo unspecified),.,.,.,.,.
COc1ccc(CNC(=O)C(c2ccncc2)N(C(=O)Cc2cccs2)c2cccc(C)c2)cc1 (stereo unspecified),70,.,.,.,.
CCN(CC(=O)Nc1c(C(=O)OC)[nH]c2ccc(C)cc12)c1ccc2c(c1)OCO2,.,.,.,.,62
SMILES,CYP2C19 inh,CYP2C9 activ,CYP2C19 act,PLAP activator,CYP2C9 inhib
CCn1c(SCC(=O)OCc2ccccc2)nc2c1c(=O)n(C)c(=O)n2C,.,.,.,.,.
C=CCOc1c(Cl)cc(CNc2ccc(N(C)C)cc2)cc1OC,96,.,.,.,72
CCCc1cc2c(cc1NC(=O)c1ccccc1Cl)OCO2,94,.,.,.,.
COC(=O)c1c(NC(=O)CSc2nnnn2C)sc(C)c1C,65,.,.,.,66
CCN(CC)S(=O)(=O)c1ccc(/C(O)=C(\C#N)c2nc3ccccc3n2C)cc1,.,.,.,.,.
CC(C)(C)C(=O)Cn1ncc(N2CCCC2)c(Br)c1=O,.,.,.,.,.
CC(=O)Nc1cccc(-c2nnc(SCc3ccccc3C#N)n2C)c1,62,.,.,.,.
COC(=O)COc1ccc(S(=O)(=O)N2CCN(c3ccccc3F)CC2)cc1C,.,.,.,.,.
O=c1oc2cc(OCc3nn[nH]n3)ccc2c2c1CCCC2,94.6,.,.,.,96.3
COCCCNC(=O)c1ccc2nc3ccccc3c(=O)n2c1,.,.,.,.,.
N#Cc1ccccc1Cn1c(-c2cscn2)nc2ccccc21,50.0,.,.,.,.
Cc1cc(C)cc(-n2nc(C)cc2N)c1,.,.,.,.,.
CN1c2ccccc2C(O)=C(C(=S)Nc2ccc(Cl)cc2)S1(=O)=O,.,.,.,.,97.3
CCCCN(C(=O)c1ccc(Cl)cc1)C1CC2CCC(C1)N2C (stereo unspecified),.,.,.,.,.
FC(F)(F)c1nc(-c2cccs2)ncc1-c1nnnn1-c1ccc(Cl)cc1,.,.,.,.,52
O=C(c1ccc(F)cc1)C1CCN(C(=O)NC2CCCCC2)CC1,.,.,.,.,.
CCOc1ccc(N/C=C/C(=O)c2ccc(OC)cc2)c([N+](=O)[O-])c1,.,3,.,.,.
